# Laboratory results published in article PMC5540273 (PLoS ONE, 2017).
# Key:
# Conditions in all cases: concentration: 1 μM,replicates: in singlicate; n = 1
# CDK8 = test system: CDK8
# CDK9 = test system: CDK9
# CDKL1 = test system: CDKL1
# CDKL2 = test system: CDKL2
# CDKL3 = test system: CDKL3
# CDKL5 = test system: CDKL5
# CHEK1 = test system: CHEK1
# CHEK2 = test system: CHEK2
# CIT = test system: CIT
# CLK1 = test system: CLK1
# CLK2 = test system: CLK2
# CLK3 = test system: CLK3
# CLK4 = test system: CLK4
# CSF1R-autoinhibited = test system: CSF1R-autoinhibited
# CSF1R = test system: CSF1R
# CSK = test system: CSK
# CSNK1A1L = test system: CSNK1A1L
# CSNK1A1 = test system: CSNK1A1
# CSNK1D = test system: CSNK1D
# CSNK1E = test system: CSNK1E
# 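Further: KINOMEscan kinase panel screen.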
compound,measurement,setting,value
COc1ccc(Nc2nccc(N3CCC(NC(=O)c4cccc(C#N)c4)C3)n2)cc1 (centres unmarked) [GSK1379730],%Inh,CDK8,17%
same,%Inh,CDK9,0%
same,%Inh,CDKL1,24%
same,%Inh,CDKL2,0%
same,%Inh,CDKL3,0%
same,%Inh,CDKL5,0%
same,%Inh,CHEK1,0%
same,%Inh,CHEK2,0%
same,%Inh,CIT,0%
same,%Inh,CLK1,11%
same,%Inh,CLK2,0%
same,%Inh,CLK3,5%
same,%Inh,CLK4,21%
same,%Inh,CSF1R-autoinhibited,24%
same,%Inh,CSF1R,0%
same,%Inh,CSK,0%
same,%Inh,CSNK1A1L,11%
same,%Inh,CSNK1A1,0%
same,%Inh,CSNK1D,29%
same,%Inh,CSNK1E,27%
COc1cc2c(Nc3ccc(NC(=O)c4ccccc4)cc3)ncnc2cc1OCCCN1CCOCC1 [GSK301329],%Inh,CDK8,0%
same,%Inh,CDK9,0%
same,%Inh,CDKL1,23%
same,%Inh,CDKL2,30%
same,%Inh,CDKL3,0%
same,%Inh,CDKL5,0%
same,%Inh,CHEK1,0%
same,%Inh,CHEK2,58%
same,%Inh,CIT,9%
same,%Inh,CLK1,10%
same,%Inh,CLK2,0%
same,%Inh,CLK3,100%
same,%Inh,CLK4,6%
same,%Inh,CSF1R-autoinhibited,0%
same,%Inh,CSF1R,18%
same,%Inh,CSK,4%
same,%Inh,CSNK1A1L,9%
same,%Inh,CSNK1A1,7%
same,%Inh,CSNK1D,3%
same,%Inh,CSNK1E,59%
Cc1ccn2nc(-c3ccc(F)cc3)c(-c3ccncc3)c2c1.Cl [GW457859],%Inh,CDK8,12%
same,%Inh,CDK9,0%
same,%Inh,CDKL1,23%
same,%Inh,CDKL2,28%
same,%Inh,CDKL3,0%
same,%Inh,CDKL5,0%
same,%Inh,CHEK1,0%
same,%Inh,CHEK2,43%
same,%Inh,CIT,100%
same,%Inh,CLK1,22%
same,%Inh,CLK2,0%
same,%Inh,CLK3,1%
same,%Inh,CLK4,55%
same,%Inh,CSF1R-autoinhibited,25%
same,%Inh,CSF1R,9%
same,%Inh,CSK,0%
same,%Inh,CSNK1A1L,35%
same,%Inh,CSNK1A1,92.5%
same,%Inh,CSNK1D,96.3%
same,%Inh,CSNK1E,99.6%
Cn1ccc2ncnc(Oc3ccc(NC(=O)Nc4cnn(C(C)(C)C)c4)c(Cl)c3)c21,%Inh,CDK8,97.1%
same,%Inh,CDK9,0%
same,%Inh,CDKL1,21%
same,%Inh,CDKL2,10%
same,%Inh,CDKL3,19%
same,%Inh,CDKL5,26%
same,%Inh,CHEK1,3%
same,%Inh,CHEK2,0%
same,%Inh,CIT,39%
same,%Inh,CLK1,0%
same,%Inh,CLK2,12%
same,%Inh,CLK3,5%
same,%Inh,CLK4,9%
same,%Inh,CSF1R-autoinhibited,28%
same,%Inh,CSF1R,99.9%
same,%Inh,CSK,0%
same,%Inh,CSNK1A1L,0%
same,%Inh,CSNK1A1,0%
same,%Inh,CSNK1D,0%
same,%Inh,CSNK1E,2%
COC(=O)c1cccc(NC(=O)NC2CCN(c3ccnc(Nc4cc(OC)c(OC)c(OC)c4)n3)C2)c1 (centres unmarked) [GSK1379767],%Inh,CDK8,56%
same,%Inh,CDK9,1%
same,%Inh,CDKL1,14%
same,%Inh,CDKL2,67%
same,%Inh,CDKL3,0%
same,%Inh,CDKL5,0%
same,%Inh,CHEK1,0%
same,%Inh,CHEK2,58%
same,%Inh,CIT,10%
same,%Inh,CLK1,0%
same,%Inh,CLK2,0%
same,%Inh,CLK3,0%
same,%Inh,CLK4,8%
same,%Inh,CSF1R-autoinhibited,34%
same,%Inh,CSF1R,26%
same,%Inh,CSK,0%
same,%Inh,CSNK1A1L,0%
same,%Inh,CSNK1A1,28%
same,%Inh,CSNK1D,0%
same,%Inh,CSNK1E,13%
CC(C)c1nc(-c2cccc(NS(=O)(=O)c3ccccc3)c2)c(-c2ccnc(Nc3ccc4c(c3)CN(C)CC4)n2)s1 [GSK1649598],%Inh,CDK8,0%
same,%Inh,CDK9,60%
same,%Inh,CDKL1,0%
same,%Inh,CDKL2,100%
same,%Inh,CDKL3,37%
same,%Inh,CDKL5,99%
same,%Inh,CHEK1,5%
same,%Inh,CHEK2,24%
same,%Inh,CIT,84%
same,%Inh,CLK1,30%
same,%Inh,CLK2,10%
same,%Inh,CLK3,24%
same,%Inh,CLK4,0%
same,%Inh,CSF1R-autoinhibited,0%
same,%Inh,CSF1R,89%
same,%Inh,CSK,97.6%
same,%Inh,CSNK1A1L,88%
same,%Inh,CSNK1A1,87%
same,%Inh,CSNK1D,86%
same,%Inh,CSNK1E,98.6%
CNC(=O)c1ccccc1Nc1nc(Nc2cccc(CS(C)(=O)=O)c2)ncc1C.O=CO [GSK1520489],%Inh,CDK8,4%
same,%Inh,CDK9,0%
same,%Inh,CDKL1,28%
same,%Inh,CDKL2,52%
same,%Inh,CDKL3,0%
same,%Inh,CDKL5,0%
same,%Inh,CHEK1,16%
same,%Inh,CHEK2,86%
same,%Inh,CIT,45%
same,%Inh,CLK1,99.3%
same,%Inh,CLK2,94.6%
same,%Inh,CLK3,86%
same,%Inh,CLK4,98.9%
same,%Inh,CSF1R-autoinhibited,90%
same,%Inh,CSF1R,99.8%
same,%Inh,CSK,95.1%
same,%Inh,CSNK1A1L,63%
same,%Inh,CSNK1A1,46%
same,%Inh,CSNK1D,25%
same,%Inh,CSNK1E,20%
Cl.Cl.NC[C@H](CC1CCCCC1)NC(=O)c1ccc(-c2ccnc3[nH]ccc23)s1 [GSK1581428],%Inh,CDK8,11%
same,%Inh,CDK9,39%
same,%Inh,CDKL1,23%
same,%Inh,CDKL2,51%
same,%Inh,CDKL3,89%
same,%Inh,CDKL5,44%
same,%Inh,CHEK1,96.8%
same,%Inh,CHEK2,27%
same,%Inh,CIT,99%
same,%Inh,CLK1,85%
same,%Inh,CLK2,82%
same,%Inh,CLK3,63%
same,%Inh,CLK4,90%
same,%Inh,CSF1R-autoinhibited,0%
same,%Inh,CSF1R,85%
same,%Inh,CSK,0%
same,%Inh,CSNK1A1L,69%
same,%Inh,CSNK1A1,77%
same,%Inh,CSNK1D,80%
same,%Inh,CSNK1E,82%
CS(=O)(=O)c1cccc(CNc2nc(Nc3ccc4c(c3)[C@@H]3C[C@@H]4CNC3=O)ncc2C(F)(F)F)c1,%Inh,CDK8,0%
same,%Inh,CDK9,27%
same,%Inh,CDKL1,71%
same,%Inh,CDKL2,80%
same,%Inh,CDKL3,2%
same,%Inh,CDKL5,0%
same,%Inh,CHEK1,0%
same,%Inh,CHEK2,17%
same,%Inh,CIT,51%
same,%Inh,CLK1,81%
same,%Inh,CLK2,6%
same,%Inh,CLK3,0%
same,%Inh,CLK4,0%
same,%Inh,CSF1R-autoinhibited,22%
same,%Inh,CSF1R,5%
same,%Inh,CSK,0%
same,%Inh,CSNK1A1L,0%
same,%Inh,CSNK1A1,0%
same,%Inh,CSNK1D,0%
same,%Inh,CSNK1E,0%
NC(=O)Nc1sc(-c2ccc(F)cc2)cc1C(N)=O [GW789449],%Inh,CDK8,46%
same,%Inh,CDK9,0%
same,%Inh,CDKL1,27%
same,%Inh,CDKL2,17%
same,%Inh,CDKL3,10%
same,%Inh,CDKL5,0%
same,%Inh,CHEK1,0%
same,%Inh,CHEK2,69%
same,%Inh,CIT,27%
same,%Inh,CLK1,9%
same,%Inh,CLK2,0%
same,%Inh,CLK3,15%
same,%Inh,CLK4,0%
same,%Inh,CSF1R-autoinhibited,39%
same,%Inh,CSF1R,77%
same,%Inh,CSK,6%
same,%Inh,CSNK1A1L,5%
same,%Inh,CSNK1A1,35%
same,%Inh,CSNK1D,55%
same,%Inh,CSNK1E,40%
